The record followed here is PubChem BioAssay (EPA / NIEHS).

Where “and” joins values, the source holds several entries; their conditions need not be identical. Equal values may be shown once. Some structures have more than one record in an assay (separate samples or runs), and their calls can disagree. Calls of active or inactive are those of the source. Rule for the calls: active = hit-call score of the fitted dose curve at least 0.9, where 1 is the maximum; inactive = score below 0.9.

Read-out in assay [1]: E-selectin (Homo sapiens) (UniProt P16581)
Briefly: BSK_SAg_Eselectin: BioMAP Diversity Plus: SAg Assay for Eselectin Biomarker Activity (AID 2283091). To be noted: primary human HUVEC with PBMC; actives raise or lower the signal. An outline of the steps: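 Endpoint values derive from bidirectional fitting relative to DMSO, using ELISA-measured E-selectin in a human vascular co-culture (umbilical vein endothelium plus PBMC) sampled 24 h after dosing.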

The nature of assay [2]: BSK_SAg_PBMCCytotoxicity: PBMC Cytotoxicity Assessment in the BioMAP Diversity Plus: SAg Assay (AID 2283093).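 For AC50: PBMC superantigen activated with SEB plus TSST-1 one hour after compound addition.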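 Note: PBMC viability measured as Alamar Blue reduction fluorescence at 546/580 nm; fitted both ways against DMSO so a hit may be loss or gain of signal.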 To be noted: primary human HUVEC with PBMC. An outline of the steps:
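HUVEC/PBMC co-culture; PBMC exposed to chemical 1 h before SEB and TSST-1 activation (20 ng/mL each), incubated 90 h, then Alamar Blue 6 h, fluorescence 546/580 nm. Bidirectional fit versus DMSO baseline.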

Read-out in assay [3]: Interleukin-8 (IL8), CXCL8 (gene 3576)
Briefly: BSK_SAg_IL8: BioMAP Diversity Plus: SAg Assay for Interleukin-8 (IL8) Biomarker Activity (AID 2283094). To be noted: primary human HUVEC with PBMC; actives raise or lower the signal. An outline of the steps: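 Human umbilical vein endothelial cells co-cultured with peripheral blood mononuclear cells; IL-8 measured by ELISA 24 h after chemical dosing. Bidirectional concentration-response fitting used DMSO as negative control and activity baseline.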

Assay [4] in a line: BSK_SAg_Proliferation: Cell Proliferation Assessment in the BioMAP Diversity Plus: SAg Assay (AID 2283095).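 Note: relative cell number as total protein by SRB absorbance in sub-confluent culture.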 To be noted: primary human HUVEC with PBMC. In short, it runs like this: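 Human umbilical vein endothelial cells co-cultured with peripheral blood mononuclear cells; total protein measured by sulforhodamine B staining (0.1% SRB after 10% TCA fixation), absorbance at 560 nm, at 96 h. Bidirectional fit against DMSO baseline.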

A short description of assay [5]: BSK_SAg_SRB: Viability Assessment in the BioMAP Diversity Plus: SAg Assay (AID 2283096).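 Note: cells read one day after compound addition; hits may be either gain or loss of signal compared with DMSO.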 To be noted: primary human HUVEC with PBMC. In short, it runs like this: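 Human umbilical vein endothelial cells co-cultured with PBMC, read 24 h after compound dosing. Total protein measured by sulforhodamine B staining (0.1% SRB after 10% TCA fixation, absorbance 560 nm); bidirectional fit versus DMSO baseline.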

Read-out in assay [6]: Monokine induced gamma interferon (MIG), CXCL9 (gene 4283)
Briefly: BSK_SAg_MIG: BioMAP Diversity Plus: SAg Assay for Monokine induced gamma interferon (MIG) Biomarker Activity (AID 2283092). To be noted: primary human HUVEC with PBMC; actives raise or lower the signal. An outline of the steps: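 HUVEC plus human PBMC co-culture, chemicals dosed and MIG (CXCL9) quantified by ELISA at 24 h. Bidirectional curve fitting against DMSO as negative control and baseline, so both gain and loss of signal count as activity.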

E-selectin (Homo sapiens), sequence (P16581 whole entry, looked up): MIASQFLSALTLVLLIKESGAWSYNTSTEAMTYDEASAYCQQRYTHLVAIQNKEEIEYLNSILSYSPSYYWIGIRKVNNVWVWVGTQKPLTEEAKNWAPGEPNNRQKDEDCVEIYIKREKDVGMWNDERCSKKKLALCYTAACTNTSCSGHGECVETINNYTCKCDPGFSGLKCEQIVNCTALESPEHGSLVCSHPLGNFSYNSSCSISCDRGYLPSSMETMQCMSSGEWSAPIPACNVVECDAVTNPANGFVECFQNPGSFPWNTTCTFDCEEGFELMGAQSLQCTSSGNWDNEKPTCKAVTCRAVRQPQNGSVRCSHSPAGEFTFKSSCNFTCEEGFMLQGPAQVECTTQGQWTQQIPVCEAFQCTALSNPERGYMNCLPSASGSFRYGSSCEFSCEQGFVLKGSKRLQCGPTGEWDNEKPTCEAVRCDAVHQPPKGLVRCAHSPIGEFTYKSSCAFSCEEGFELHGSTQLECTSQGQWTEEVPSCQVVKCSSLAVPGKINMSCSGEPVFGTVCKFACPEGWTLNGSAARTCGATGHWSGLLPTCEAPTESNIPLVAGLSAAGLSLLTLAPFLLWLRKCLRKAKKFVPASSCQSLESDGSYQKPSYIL

Take `CCc1c(C)cc(N)c(CC)c1N`: the result in assay [1], in assay [2], in assay [3], in assay [4] and in assay [5] was inactive.
Consider `COc1cc(C=O)ccc1OC(=O)C(C)C`, for which the outcome in assay [1], in assay [2], in assay [3], in assay [4] and in assay [5] was inactive.
For `C=CCOC(=O)CCC1CCCCC1`, the outcome in assay [1], in assay [2], in assay [3], in assay [4] and in assay [5] was inactive.
For `CCCCCCCCCCCCCCCCCC(=O)OCC(CC)CCCC` (stereo unspecified), the outcome in assay [1], in assay [2], in assay [3], in assay [4] and in assay [5] was inactive.
With `Cc1ccc2n[nH]nc2c1`, the result in assay [1], in assay [6], in assay [2], in assay [3], in assay [4] and in assay [5] was inactive.
As a reminder, the AC50 is the concentration at which the activity in the assay is half-maximal. For `CN(CCOc1ccc(CC2SC(=O)NC2=O)cc1)c1ccccn1` (stereo unspecified), the AC50 in assay [1], in assay [3] and in assay [4] was 20 µM (active) in each case. The outcome in assay [2] and in assay [5] was inactive.
As to `CCCCCCCCC=O`, the outcome in assay [1], in assay [2], in assay [3], in assay [4] and in assay [5] was inactive.
With `CC(C)Oc1ccccc1O`, the result in assay [1], in assay [2], in assay [3], in assay [4] and in assay [5] was inactive.
Take `CC(=O)[C@H]1CC[C@H]2[C@@H]3CC=C4C[C@@H](O)CC[C@]4(C)[C@H]3CC[C@]12C`: the outcome in assay [1], in assay [3], in assay [4] and in assay [5] was inactive. Moreover, the AC50 in assay [2] was 6.25 µM (active) and 7.57 µM (active).
Turning to `O=C1CCCCCCCCCCCCCCO1`, the result in assay [1], in assay [6], in assay [3] and in assay [5] was inactive. For the same molecule, the AC50 is 11.7 µM (active) in assay [2] and 10.3 µM (active) in assay [4].
With `CC(=O)OCCC(C)CC(C)(C)C` (stereo unspecified), the outcome in assay [1], in assay [2], in assay [3], in assay [4] and in assay [5] was inactive. Besides, in assay [4], the AC50 was 1.85 µM (active).
Consider `BrC1CCC(Br)C(Br)CCC(Br)C(Br)CCC1Br` (stereo unspecified), for which the outcome in assay [1] and in assay [3] was inactive. Besides, the AC50 is 2.03 µM (active) in assay [2], 4.63 µM (active) in assay [4] and 4.67 µM (active) in assay [5].
In the case of `CC1COc2ccccc2N1C(=O)C(Cl)Cl` (stereo unspecified), the AC50 in assay [1] was 13.3 µM (active); in assay [5], 10.3 µM (active). The result in assay [2], in assay [3] and in assay [4] was inactive.
Regarding `OC[C@H]1O[C@H](O[C@]2(CCl)O[C@H](CCl)[C@@H](O)[C@@H]2O)[C@H](O)[C@@H](O)[C@H]1Cl`, the result in assay [1], in assay [6], in assay [2], in assay [3], in assay [4] and in assay [5] was inactive.
Take `CC[Si](OC(C)=O)(OC(C)=O)OC(C)=O`: the result in assay [1], in assay [6], in assay [2], in assay [3], in assay [4] and in assay [5] was inactive.
As to `Nc1cc([N+](=O)[O-])ccc1Cl`, the result in assay [1], in assay [6], in assay [2], in assay [3], in assay [4] and in assay [5] was inactive.
With `O=C(O)C[C@H](O)C[C@H](O)/C=C/c1c(C2CC2)nc2ccccc2c1-c1ccc(F)cc1`, the AC50 is 0.00197 µM (active) in assay [1], 0.0041 µM (active) in assay [3], 0.756 µM (active) in assay [4] and 0.104 µM (active) in assay [5]. Further, the outcome in assay [2] was inactive.
Take `C#C[C@]1(O)CC[C@H]2[C@@H]3CCC4=Cc5oncc5C[C@]4(C)[C@H]3CC[C@@]21C`: the result in assay [1], in assay [2], in assay [3], in assay [4] and in assay [5] was inactive.
Consider `C=C[Si](OCC)(OCC)OCC`, for which the outcome in assay [1], in assay [2], in assay [3], in assay [4] and in assay [5] was inactive.
